Compound activity from PubChem.
TWEAK Fn14 block = TWEAK-Fn14 signaling inhibition | TWEAK-stimulated Fn14 reporter cells, luciferase luminescence, 8 h | inhibition, % at 10 µM | 360,000 compounds, 2% hits; in the data active = inhibition above about 50%
LMP1 NFkB inh = inhibitors of Epstein-Barr LMP1-induced NF-kappaB reporter | AID 504558 | LMP1-induced NF-kappaB luciferase reporter cells, luminescence | 350,000 compounds, 0.69% hits | inhibition, % at 12.5 µM; in the data active = inhibition above about 41%;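 note: 0% = neutral control wells and 100% = reference inhibitor control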
TROY NFkB inh = inhibitors of TROY-dependent NF-kB signaling | Q293 LMP1-TROYcd NF-kB luciferase reporter, 4 h | inhibition, % at 10 µM | 360,000 compounds, 0.98% hits | AID 1347056;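 active = compounds whose plate-normalised and pattern-corrected inhibition of the luciferase reporter signal at the single screening dose is 50% or more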
Shn3 inh set2 = inhibitors of Schnurri-3 3'UTR reporter in osteoblasts. AID 588674. inhibition, % at 12.5 µM. Clone20 osteoblast Shn3 3'UTR firefly luciferase, 24 h. 360,000 compounds, 0.52% hits;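 active = mean inhibition of at least 75% with every replicate also reaching 75%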;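 note: 0% = median of neutral control wells and 100% = pilot-screen positive control compound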
MITF TRPM1 inh = MITF TRPM1 promoter inhibition in SK-MEL-5 cells; 330,000 compounds, 0.83% hits; SK-MEL-5 TRPM1 promoter luciferase, 24 h; inhibition, % at 12.5 µM;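 active = mean inhibition across replicates of 60% or more, whatever share of single replicates reaches that level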
Peg3 promoter = Peg3 promoter activity inhibition. HeLa PEG-Prom luciferase reporter, luminescence, overnight. inhibition, % at 20 µM. 360,000 compounds, 1.7% hits;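 active = inhibition of at least 50% at 20 µM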
Numbers without * were called inactive; u = inconclusive; x = not tested or not shown. Hits are enriched below; roughly 4.1% of the tested compounds scored in any of these assays.

SMILES	TWEAK Fn14 block	LMP1 NFkB inh	TROY NFkB inh	Shn3 inh set2	MITF TRPM1 inh	Peg3 promoter
Oc1ccccc1-c1nc2c3ccccc3c3ccccc3c2[nH]1	-4	-33	0	0	10	-12
COc1ccc(Cl)cc1S(=O)(=O)N(C)CC(=O)NCc1ccc2c(c1)OCO2	53*	-6	0	12	-6	-6
CCC(C)(C)NC(=O)C(c1ccc(OC)cc1)N(C(=O)CCC(=O)Nc1cc(C)on1)c1ccc(OC)c(OC)c1 (configuration not stated)	22	1	-7	8	3	5
Cc1ccc(NC(=O)CSc2cn[nH]n2)cc1	5	-2	-11	7	-8	-10
COc1ccc2nc(/C(C#N)=C\c3ccc(Oc4ccc([N+](=O)[O-])cn4)cc3)[nH]c2c1	-12	3	19	25	-9	81*
COc1ccc([N+](=O)[O-])c(S(=O)(=O)c2ccccc2)n1	97*	x	72*	54	x	111*
CCC1(C)Cc2[nH]c(=O)c(C#N)cc2CO1 (configuration not stated)	86*	-12	8	9	3	-9
O=C(Nc1ccc(-c2nc3ccccc3o2)cc1)c1ccc2c(c1)OCO2	1	-28	-31	-15	-7	13
CCOC(=O)N1CCN(S(=O)(=O)c2ccc(C(=O)NNc3nc4c(C)cccc4s3)cc2)CC1	5	92*	43	41	20	50
Oc1cccc(C=Nc2cccc3ccccc23)c1O	101*	-12	61*	14	15	6
O=C(N/N=C\c1ccccn1)C1COc2cc3ccccc3cc2O1 (configuration not stated)	73*	-4	-11	-6	-3	4
COc1ccc(N2C(=O)C(CC(=O)Nc3ccccc3)N(CCc3ccc(OC)c(OC)c3)C2=O)cc1 (configuration not stated)	-12	-2	3	-2	6	8
CN(C)c1ccc(C=C2C=CC=C2)cc1	62*	-5	9	13	-46	-99
COc1cc(-c2cnc3c(NC=O)cc(-c4ccc(C)cc4)cn23)cc(OC)c1OC	1	x	-7	11	x	-9
CCN(CC)c1ccc(N=C2C(=O)Nc3ccccc32)cc1	52*	30	28	-4	26	-17
COc1cccc(C(=O)Nc2sc(C(C)C)cc2C(N)=O)c1OC	-10	7	-9	-3	-16	-16
Cc1cc(C)n(CCNC(=O)c2cc(COc3ccc4ncccc4c3)on2)n1	9	1	13	28	8	1
CCCN1C2CCCC1CC(NC(=O)c1cccc([N+](=O)[O-])c1)C2 (configuration not stated)	-7	-2	17	-4	-5	13
O=[N+]([O-])c1cccc2nc3ccccc3c(NCCCn3ccnc3[N+](=O)[O-])c12	-27	3	-20	-4	82*	99*
O=C(CSc1nccc(=O)[nH]1)Nc1cccc2ccccc12	50*	-3	-12	-8	2	2
COc1ccccc1CN1C[C@@H]2C[C@@H](C3=Cc4cc(Cl)ccc4OC3)N3CCC[C@@]23C1=O	8	27	12	16	8	31
CCc1nnc(NC(=O)CN2CCN(Cc3cccc(OC)c3)CC2)s1	0	-8	9	5	5	4
CC(C)CC(=O)Nc1nnc(CSCc2ccc(F)cc2)s1	-2	-4	10	12	-3	2
COc1cc(/C=C/C(=O)c2ccc3c(c2)OCCO3)cc(OC)c1OC	67*	12	23	-22	51	31
COc1cc(N=Nc2ccccc2C(=O)O)ccc1O	12	4	5	11	15	-12
SMILES	TWEAK Fn14 block	LMP1 NFkB inh	TROY NFkB inh	Shn3 inh set2	MITF TRPM1 inh	Peg3 promoter
COc1ccc([C@@H]2CC=C(C(=O)O)[C@H](c3ccccc3F)N2S(=O)(=O)c2ccc(C)cc2)cc1OC	-1	-8	-11	4	2	6
CC(=O)c1cccc(NC(=O)COC(=O)c2ccc(S(C)(=O)=O)c([N+](=O)[O-])c2)c1	64*	-48	45	27	5	8
CCOC(=O)Cc1cnc(N)s1	15	-3	1	-10	-1	4
O=C(NC1CCCCC1)C(c1cccs1)N(Cc1cccs1)C(=O)c1ccco1 (configuration not stated)	3	11	-17	20	-8	10
COc1ccc(NC(=O)CSc2nc3[nH]ncc3c(=O)[nH]2)c(OC)c1	3	-12	-24	-1	4	4
CS(=O)(=O)N1CC(C(=O)NC2CCCC2)Oc2ccc(Cl)cc21 (configuration not stated)	4	7	-7	0	9	7
Cc1ccc(C)c(Cn2c3ccccc3c3cnn(CC(=O)NCCCN4CCCCC4)c(=O)c32)c1	-9	-5	-24	3	u	86*
Cc1[nH]c2ccc(C(=O)OCC(=O)Nc3cccc(S(N)(=O)=O)c3)cc2c1C	-17	1	-8	-7	-3	-50
Cc1ccc(-c2cnc3ccccc3n2)cc1C	73*	12	12	-3	13	-101
COc1ccc(CNc2ccc3c(c2)CCC3)cc1Br	57*	-7	48	-66	-2	-110
COC(=O)c1cc2c(C(F)(F)F)nn(C)c2s1	-3	6	9	2	3	1
CC(C)c1nc2sc3c(NCc4ccco4)ncnc3c2c2c1COC(C)(C)C2	52*	0	x	19	-1	27
Cc1cc(C(=O)COC(=O)c2cc(O)c3ccccc3c2O)c(C)n1CC1CCCO1 (configuration not stated)	79*	1	-16	-43	u	-21
COc1cccc(-c2ccc3ncnc(NCc4ccc5c(c4)OCO5)c3c2)c1	80*	22	31	-3	-7	-25
Cc1nccn1CC(O)Cn1c2ccccc2c2ccccc21 (configuration not stated)	84*	2	x	11	-9	4
COc1ccccc1-c1cc(C(F)(F)F)nc(S(=O)(=O)CCCC(=O)N2CCOCC2)n1	38	-19	58*	83	80*	103*
CCN1CCN(c2cc(C)c3cc(NC(=S)N4CCCC(C)C4)ccc3n2)CC1 (configuration not stated)	86*	13	83*	11	6	15
CCOc1ccccc1NC(=O)c1cc(C(=O)c2cc(Br)ccc2O)coc1=N	2	6	59*	-2	17	19
COc1ccc(C2=CSC3=NCCN23)cc1Cl	-14	1	0	21	6	11
